The record followed here is PubChem BioAssay.

Experiment [1] is described as follows: antimalarial activity against Dd2 strain (AID 2302;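 active means growth inhibition above 50% at the single 2 µM test dose, taken to imply half-maximal potency below 2 µM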;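 further: 0% = DMSO untreated growth and 100% = chloroquine plus artemisinin killed control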). The settings on record: P. falciparum Dd2 in RBCs, LDH growth readout, 72 h; at 2 µM; active compounds read high.
A short description of experiment [2]: human hepatoma cell viability loss – ATP luminescence, cytotoxicity control for P. falciparum antimalarial project, primary screen (AID 2303;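 active means inhibition above 50%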;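 further: 0% = DMSO wells and 100% = digitonin-killed cells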). The settings on record: HepG2 viability, 24-48 h, at 10 µM, active compounds read high.
Experiment [3] has as its target L-lactate dehydrogenase (Plasmodium falciparum (isolate CDC / Honduras)) (UniProt Q27743). In words: PfLDH activity inhibition – cell lysate, 3D7 strain, counter-screen for P. falciparum growth inhibition project (AID 2304).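 Further: 0% = vehicle and 100% = reference inhibitor.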 The settings on record: P. falciparum 3D7 crude extract, LDH APAD/NBT absorbance; at 2 µM; active compounds read high. (In general: Counterscreens check selectivity or assay interference.)

The nature of experiment [4]: inhibition of 3D7 malaria parasite growth – strain 3D7 (AID 2306).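 Further: 0% = DMSO wells and 100% = chloroquine plus artemisinin control wells.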 The settings on record: P. falciparum 3D7 erythrocytic growth, LDH absorbance, 72 h; at 2 µM; active compounds read high.
Experiment [5] has as its target Calcium-dependent protein kinase 1 (Plasmodium falciparum (isolate 3D7)) (UniProt P62344). In words: PfCDPK1 kinase inhibitors, biochemical, TCAMS library (AID 1159585; cut-off not given, nearly all actives have IC50 up to about 0.98 µM;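 further: inhibitors leave more ATP so luminescence rises with inhibition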). The settings on record: recombinant PfCDPK1, Kinase-Glo ATP depletion luminescence.
The target in experiment [6] is Plasmodium falciparum protein kinase 6 (PK6, PF3D7_1337100) (UniProt Q8IDW1). In words: PfPK6 kinase inhibitors, biochemical, TCAMS library (AID 1159586). The settings on record: recombinant PfPK6, Kinase-Glo ATP depletion luminescence. Background: Kinase-Glo measures the ATP left after a reaction by luminescence.
For experiment [7], the target named is Protein kinase 7 (PK7), Plasmodium falciparum 3D7 (PF3D7_0213400) (UniProt Q7YTF7). Briefly: inhibition of Plasmodium PK7 catalytic activity – biochemical, TCAMS antimalarial set, Kinase-Glo luminescence (AID 1159587). The settings on record: recombinant PfPK7, Kinase-Glo ATP depletion luminescence.
The target of experiment [8] is Calcium-dependent protein kinase 4 (Plasmodium falciparum (isolate 3D7)) (UniProt Q8IBS5). In words: PfCDPK4 kinase inhibitors, biochemical, TCAMS library (AID 1159588; cut-off not given, nearly all actives have IC50 up to about 0.91 µM). The settings on record: recombinant PfCDPK4, Kinase-Glo ATP depletion luminescence.

A number with no mark means an inactive call. For some of these results: Entries with a potency or affinity are not part of this list. Activity calls are given as the source filed them. Unless noted, how the calls were made is not given here.

Sequence of Protein kinase 7 (PK7), Plasmodium falciparum 3D7 (PF3D7_0213400) (Q7YTF7 1-343): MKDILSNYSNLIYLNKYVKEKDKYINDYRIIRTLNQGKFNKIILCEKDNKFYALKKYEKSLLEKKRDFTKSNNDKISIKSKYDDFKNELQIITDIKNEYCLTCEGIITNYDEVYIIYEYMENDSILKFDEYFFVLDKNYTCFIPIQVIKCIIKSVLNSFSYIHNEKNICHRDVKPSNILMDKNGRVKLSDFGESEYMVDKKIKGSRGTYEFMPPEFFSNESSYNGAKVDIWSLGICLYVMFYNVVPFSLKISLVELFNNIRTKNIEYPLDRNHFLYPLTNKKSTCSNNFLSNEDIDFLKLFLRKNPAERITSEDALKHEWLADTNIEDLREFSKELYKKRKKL
Sequence of Calcium-dependent protein kinase 4 (Plasmodium falciparum (isolate 3D7)) (Q8IBS5 whole entry, looked up): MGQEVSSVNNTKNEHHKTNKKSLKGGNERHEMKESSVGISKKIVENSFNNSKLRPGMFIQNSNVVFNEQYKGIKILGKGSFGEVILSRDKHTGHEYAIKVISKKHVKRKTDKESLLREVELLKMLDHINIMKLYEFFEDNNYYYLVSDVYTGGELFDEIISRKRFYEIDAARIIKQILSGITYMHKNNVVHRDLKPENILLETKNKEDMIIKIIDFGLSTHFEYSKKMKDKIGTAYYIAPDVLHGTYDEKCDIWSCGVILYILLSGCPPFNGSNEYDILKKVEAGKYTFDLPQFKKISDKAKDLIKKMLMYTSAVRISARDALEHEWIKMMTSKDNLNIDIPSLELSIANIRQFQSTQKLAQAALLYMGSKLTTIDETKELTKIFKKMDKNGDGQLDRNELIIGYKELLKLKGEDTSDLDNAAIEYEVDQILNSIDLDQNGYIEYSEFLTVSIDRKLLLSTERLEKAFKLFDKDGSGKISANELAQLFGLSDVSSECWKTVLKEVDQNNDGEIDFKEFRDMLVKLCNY
Sequence of Plasmodium falciparum protein kinase 6 (PK6, PF3D7_1337100) (Q8IDW1 1-305): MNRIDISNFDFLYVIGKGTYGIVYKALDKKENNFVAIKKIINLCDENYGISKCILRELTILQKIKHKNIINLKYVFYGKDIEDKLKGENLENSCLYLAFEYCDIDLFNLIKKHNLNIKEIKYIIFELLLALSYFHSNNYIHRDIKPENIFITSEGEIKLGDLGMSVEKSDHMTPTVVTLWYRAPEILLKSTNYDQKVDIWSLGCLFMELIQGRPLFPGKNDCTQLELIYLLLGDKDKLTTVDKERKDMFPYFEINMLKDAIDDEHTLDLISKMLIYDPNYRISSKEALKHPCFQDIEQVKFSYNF
Sequence of L-lactate dehydrogenase (Plasmodium falciparum (isolate CDC / Honduras)) (Q27743 whole entry, looked up): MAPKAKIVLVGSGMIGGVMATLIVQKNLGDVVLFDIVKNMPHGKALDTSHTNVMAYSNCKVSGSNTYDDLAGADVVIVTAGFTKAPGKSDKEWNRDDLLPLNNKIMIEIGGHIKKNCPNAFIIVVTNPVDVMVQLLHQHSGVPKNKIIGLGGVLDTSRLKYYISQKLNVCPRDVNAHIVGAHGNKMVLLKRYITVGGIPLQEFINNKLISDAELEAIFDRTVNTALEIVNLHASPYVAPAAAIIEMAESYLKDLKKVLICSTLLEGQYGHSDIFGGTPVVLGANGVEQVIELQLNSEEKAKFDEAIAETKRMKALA
Sequence of Calcium-dependent protein kinase 1 (Plasmodium falciparum (isolate 3D7)) (P62344 whole entry, looked up): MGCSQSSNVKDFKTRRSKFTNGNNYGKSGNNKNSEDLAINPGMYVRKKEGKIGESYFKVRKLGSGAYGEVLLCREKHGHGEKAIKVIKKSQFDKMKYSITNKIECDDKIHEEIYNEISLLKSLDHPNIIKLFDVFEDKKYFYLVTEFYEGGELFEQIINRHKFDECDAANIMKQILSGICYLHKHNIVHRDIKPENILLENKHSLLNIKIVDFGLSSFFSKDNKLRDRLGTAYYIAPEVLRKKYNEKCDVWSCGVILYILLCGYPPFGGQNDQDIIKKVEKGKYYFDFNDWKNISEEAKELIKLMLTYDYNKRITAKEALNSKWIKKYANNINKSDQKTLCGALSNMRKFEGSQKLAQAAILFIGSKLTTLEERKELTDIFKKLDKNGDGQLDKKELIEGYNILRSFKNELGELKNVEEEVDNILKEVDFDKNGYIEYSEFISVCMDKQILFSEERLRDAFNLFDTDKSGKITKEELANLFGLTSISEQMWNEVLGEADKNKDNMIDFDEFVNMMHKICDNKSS

By inhibition is commonly meant the drop in the measured response relative to a control, in per cent. Consider `CN(C)CCOc1cc(NC(=O)Nc2cccc3c(-c4ccncc4)cccc23)ccc1I`, for which the values for the growth inhibition in experiment [1] and in experiment [4] were 28% and 100% (active), respectively. In addition, the figures for the inhibition in experiment [2] and in experiment [3] were 20% and 0%, respectively. In addition, the outcome in experiment [5], in experiment [6], in experiment [7] and in experiment [8] was inactive.
In the case of `COc1cc(-n2c(CN3CCCC3)nc3cc(-c4ccc(Cl)cc4)sc3c2=O)ccc1OCCN1CCCC1`, the growth inhibition was 90% (active) in experiment [1] and 94% (active) in experiment [4]. Besides, the inhibition in experiment [2] was 66% (active); in experiment [3], -5%. In addition, the result in experiment [5], in experiment [6], in experiment [7] and in experiment [8] was inactive.
For the molecule `Cc1ccc(N2C(N)=NC(N)=NC2c2ccccc2)cc1` (stereo not given), the growth inhibition in experiment [1] was 1%; in experiment [4], 94% (active). Besides, the inhibition was 11% in experiment [2] and -1% in experiment [3]. The outcome in experiment [5], in experiment [6], in experiment [7] and in experiment [8] was inactive.
For the molecule `CC(Sc1nc(-c2ccccc2)c(-c2ccccc2)o1)C(=O)NC1CC1` (stereo not given), the figures for the growth inhibition in experiment [1] and in experiment [4] were 91% (active) and 94% (active), respectively. The inhibition in experiment [2] was 13%; in experiment [3], -2%. Also, the outcome in experiment [5], in experiment [6], in experiment [7] and in experiment [8] was inactive.
Turning to `CCOc1cc(C)ccc1C1CCN(CCCCNC(=O)c2ccc(-c3ccc(Cl)cn3)cc2)CC1`, the growth inhibition in experiment [1] was 8%; in experiment [4], 94% (active). Further, the inhibition was 19% in experiment [2] and -6% in experiment [3]. Further, the result in experiment [5], in experiment [6], in experiment [7] and in experiment [8] was inactive.
As to `Cc1cccc2[nH]c(-c3cccc(-c4ccc(C(=O)NCCc5ccc(O)c(=O)[nH]5)cc4)c3)nc12`, the growth inhibition in experiment [1] was 30%; in experiment [4] it was 85% (active). The values for the inhibition in experiment [2] and in experiment [3] were 20% and -1%, respectively. The result in experiment [5], in experiment [6], in experiment [7] and in experiment [8] was inactive.
Turning to `COc1ccc(CN=C(N)Nc2nc(-c3ccc(OCCCn4ccnc4)cc3)cs2)cc1`, the growth inhibition in experiment [1] is 67% (active); in experiment [4], 100% (active). Further, the inhibition in experiment [2] is 15%; in experiment [3], -5%. Moreover, the result in experiment [5], in experiment [6], in experiment [7] and in experiment [8] was inactive.
Turning to `COc1cc(Cl)c(C)cc1-n1cc(C(=O)c2cc(Br)ccc2O)cc(C#N)c1=O`, the growth inhibition was 35% in experiment [1] and 95% (active) in experiment [4]. In addition, the results for the inhibition in experiment [2] and in experiment [3] were 3% and -3%, respectively. In addition, the result in experiment [5], in experiment [6], in experiment [7] and in experiment [8] was inactive.
As to `COc1ccc(CNC(=O)c2cnc3c(O)cccc3c2Nc2cccc(NC(=O)c3ccc(Cl)c([N+](=O)[O-])c3)c2)cc1`, the growth inhibition in experiment [1] was 21%; in experiment [4], 86% (active). In addition, the figures for the inhibition in experiment [2] and in experiment [3] were 48% and 1%, respectively. For the same molecule, the outcome in experiment [5], in experiment [6], in experiment [7] and in experiment [8] was inactive.
Consider `O=C(NC1CCN(Cc2ccccc2)CC1)c1ccc(-c2nc3cc4ccccc4cc3[nH]2)s1`, for which the growth inhibition in experiment [1] was 25%; in experiment [4] it was 99% (active). Further, the inhibition in experiment [2] is 13%; in experiment [3] it was -1%. Further, the result in experiment [5], in experiment [6], in experiment [7] and in experiment [8] was inactive.
Take `CCC(CC)CN1C(=O)C(c2ccccc2)(c2ccccc2)N=C1N`: the figures for the growth inhibition in experiment [1] and in experiment [4] were 81% (active) and 97% (active), respectively. Besides, the inhibition in experiment [2] was 14%; in experiment [3], -3%. In addition, the result in experiment [5], in experiment [6], in experiment [7] and in experiment [8] was inactive.
Regarding `CCCCC(N)COc1cccc2c(-c3ccncc3)c(-c3cccc(NC(=O)Nc4ccccc4)c3)nn12` (stereo not given), the growth inhibition is 82% (active) in experiment [1] and 102% (active) in experiment [4]. The inhibition in experiment [2] is 13%; in experiment [3] it was 0%. Besides, the result in experiment [5], in experiment [6], in experiment [7] and in experiment [8] was inactive.
In the case of `COc1ccc(CC(=O)NC2CCN(c3ccnc4cc(Cl)ccc34)C2)cc1` (stereo not given), the growth inhibition was 88% (active) in experiment [1] and 101% (active) in experiment [4]. Further, the inhibition in experiment [2] was -1%; in experiment [3] it was -8%. For the same molecule, the outcome in experiment [5], in experiment [6], in experiment [7] and in experiment [8] was inactive.
For `CCN(CC)CCN(Cc1ccc(-c2ccc(C(F)(F)F)cc2)cc1)C(=O)Cn1c(CCc2cccc(F)c2F)nc(=O)c2ccccc21`, the growth inhibition is 60% (active) in experiment [1] and 97% (active) in experiment [4]. Also, the inhibition is 49% in experiment [2] and -3% in experiment [3]. The outcome in experiment [5], in experiment [6], in experiment [7] and in experiment [8] was inactive.
On to `COc1ccc(S(=O)(=O)NC2CCN(c3ccnc4cc(Cl)ccc34)C2)cc1` (stereo not given), for which the growth inhibition is 86% (active) in experiment [1] and 100% (active) in experiment [4]. The inhibition in experiment [2] is 12%; in experiment [3], -2%. In addition, the outcome in experiment [5], in experiment [6], in experiment [7] and in experiment [8] was inactive.
Regarding `CCN(CCCN1CCCCC1)c1cc(C)nc(Nc2cccc3c2CCCC3)n1`, the growth inhibition in experiment [1] is 46%; in experiment [4] it was 92% (active). In addition, the inhibition in experiment [2] is 60% (active); in experiment [3], -3%. Moreover, the outcome in experiment [5], in experiment [6], in experiment [7] and in experiment [8] was inactive.
For `COc1ccc(NC(=O)[C@H](Cc2ccccc2)Nc2cc(C)nc(NCCc3ccccc3)n2)cc1`, the growth inhibition in experiment [1] was 83% (active); in experiment [4], 98% (active). Besides, the inhibition in experiment [2] was 6%; in experiment [3] it was -1%. The result in experiment [5], in experiment [6], in experiment [7] and in experiment [8] was inactive.
`COc1ccc(Nc2nccc(-c3ccc4ccnc(NCCCCN)c4c3)n2)cc1`: the results for the growth inhibition in experiment [1] and in experiment [4] were 47% and 95% (active), respectively. The inhibition in experiment [2] is 15%; in experiment [3], 6%. For the same molecule, the result in experiment [5], in experiment [6], in experiment [7] and in experiment [8] was inactive.
Take `c1ccc2c(c1)CN(Cc1ccsc1)CC1(CCN(Cc3c[nH]c4cnccc34)CC1)O2`: the growth inhibition in experiment [1] is 75% (active); in experiment [4], 87% (active). The figures for the inhibition in experiment [2] and in experiment [3] were 38% and -2%, respectively. Also, the outcome in experiment [5], in experiment [6], in experiment [7] and in experiment [8] was inactive.
With `FC(F)(F)c1ccc(-c2cncc(-c3ccc(C(F)(F)F)cc3)n2)cc1`, the growth inhibition in experiment [1] was 97% (active); in experiment [4] it was 98% (active). The inhibition was 9% in experiment [2] and -7% in experiment [3]. Moreover, the result in experiment [5], in experiment [6], in experiment [7] and in experiment [8] was inactive.
